Data reported in PubChem BioAssay (NCI).
Compounds without any hit were thinned out: in the full panel of roughly 83,000, 20% have a hit.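 48-hour exposure, single concentration, 96-well plates; percent growth endpoint where 0 means no net growth. Active: below 10.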 Unmarked numbers belong to inactive results. Calls of active or inactive are those of the source.

What was measured:
Assay in all cases: NCI-60 one-dose screen, 48 h (100 = growth as untreated, 0 = no growth, -100 = all killed)
Conditions in all cases: 10 µM unless noted
NCI-H23 lung = tested on: NCI-H23 lung
NCI-H226 lung = tested on: NCI-H226 lung
NCI-H322M lung = tested on: NCI-H322M lung
HOP-62 NSCLC = tested on: HOP-62 NSCLC
NCI-H460 lung = tested on: NCI-H460 lung
HOP-92 NSCLC = tested on: HOP-92 NSCLC
NCI-H522 lung = tested on: NCI-H522 lung
A549/ATCC NSCLC = tested on: A549/ATCC NSCLC
786-0 renal = tested on: 786-0 renal
COLO 205 colon = tested on: COLO 205 colon
DU-145 prostate = tested on: DU-145 prostate
K-562 leukemia = tested on: K-562 leukemia
MALME-3M melanoma = tested on: MALME-3M melanoma
MDA-MB-231 breast = tested on: MDA-MB-231 breast
RXF 393 renal = tested on: RXF 393 renal
SF-268 CNS = tested on: SF-268 CNS
SF-295 CNS = tested on: SF-295 CNS
SF-539 CNS = tested on: SF-539 CNS
UACC-257 melanoma = tested on: UACC-257 melanoma
M14 melanoma = tested on: M14 melanoma

| SMILES | growth (NCI-H23 lung) | growth (NCI-H226 lung) | growth (NCI-H322M lung) [%] | growth (HOP-62 NSCLC) | growth (NCI-H460 lung) | growth (HOP-92 NSCLC) | growth (NCI-H522 lung) | growth (A549/ATCC NSCLC) | growth (786-0 renal) | growth (COLO 205 colon) | growth (DU-145 prostate) | growth (K-562 leukemia) | growth (MALME-3M melanoma) | growth (MDA-MB-231 breast) | growth (RXF 393 renal) | growth (SF-268 CNS) | growth (SF-295 CNS) | growth (SF-539 CNS) | growth (UACC-257 melanoma) | growth (M14 melanoma) |
| --- | --- | --- | --- | --- | --- | --- | --- | --- | --- | --- | --- | --- | --- | --- | --- | --- | --- | --- | --- | --- |
| CN1CCC(O)(c2ccc(F)cc2)C(C(=O)c2ccc(F)cc2)C1 (stereo not given) | 99.3% | 108% | 98.7 | 97.2% | 109% | 96.4% | 78.9% | 101% | 102% | 115% | 107% | 99.1% | 84.6% | 104% | 103% | 106% | 110% | 96.8% | 106% | 106% |
| N#Cc1c(Br)n(C2OC(CO)C(O)C2O)c2ncnc(N)c12 (stereo not given) | 74.4% | 135% | 81 | 101% | 34% | 52.7% | 60.5% | 13.4% | 89.1% | 18.2% | 17.8% | 20.8% | 108% | 97.1% | 13.8% | 55% | 87.5% | 102% | 80.3% | 60% |
| O=C(CC1(O)C(=O)N(Cc2ccccc2)c2ccccc21)c1ccc(C(=O)NCC2CCC3(CC2)OOC2(CCCCC2)OO3)cc1 (stereo not given) | -72.2% (active) | -34.8% (active) | 65.2 | -48.2% (active) | -51.4% (active) | -72% (active) | -28% (active) | -53.6% (active) | -73.1% (active) | -52.9% (active) | -100% (active) | -48.3% (active) | -73% (active) | -65.8% (active) | -81% (active) | -62% (active) | 10.7% | -83.2% (active) | -21% (active) | 13.1% |
| O=C(N/N=C/c1ccc(N(CCCl)CCCl)cc1)c1cccc2ccccc12 | 85.7% | 74.3% | 102 | 59.5% | 47% | 55.5% | 47.9% | 58.4% | 74.2% | 86.3% | 85.3% | 38.9% | 84.8% | 86.9% | 93.3% | 77.4% | 78.7% | 78.6% | 79.1% | 51.7% |
| CC[C@H](C)[C@H](NC(=O)[C@H]1CCCCN1C)C(=O)N(C)[C@H](C[C@@H](OC(C)=O)c1nc(C(=O)N[C@@H](Cc2ccccc2)C[C@H](C)C(=O)OC)cs1)C(C)C | 11.8% | 12.6% | 49.3 | 20.6% | 14.6% | -0.123% (active) | -19.8% (active) | 8.91% (active) | 11.8% | -39.7% (active) | 1.75% (active) | 4.21% (active) | 65.5% | 19.5% | 38.1% | 31.2% | 2.06% (active) | -11.3% (active) | 52.9% | 3.87% (active) |
| Nc1ccc2c(c1)Cc1cc(Br)ccc1-2 | 90.5% | 95.4% | 105 | 101% | 104% | 78% | 107% | 100% | 108% | 117% | 109% | 92.2% | 118% | 84% | 112% | 88% | 107% | 100% | 122% | 118% |
| CCCCCCCCOC(=O)CCN1CC1 | 111% | 93.5% | 107 | 124% | 115% | 77% | 121% | 99.1% | 107% | 116% | 98.5% | 119% | 110% | 114% | 107% | 95.9% | 120% | 99.4% | 103% | 107% |
| Cc1c(C)c([N+](=O)[O-])c(C)c(C)c1[N+](=O)[O-] | 112% | 100% | 121 | 109% | 113% | 135% | 80.3% | 91.5% | 103% | 119% | 108% | 102% | 138% | 108% | 112% | 100% | 101% | 108% | 99.5% | 115% |
